For five compounds, composite z-score and z-score results are on record in PubChem BioAssay.

Assay [1] has as its system Wnt5a (protein binding on small-molecule microarray). As to the kind of experiment: Wnt5a binders on small-molecule microarray, primary screen, biophysical, 635/667 nm fluorescence (AID 1142).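 Further: fluorescence read at 667 nm with signal to noise per printed feature.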 As to conditions: 635 nm fluorescence, higher = more signal.
Assay [2] is described as follows: cell viability in Huh7 cells, primary screen, cytotoxicity control for HCV replication inhibitor project, CellTiter-Glo luminescence, basal, 48 h (AID 1143).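 Further: Huh7 hepatoma cells carrying a hepatitis C replication reporter with no stimulus; test concentration not given here.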 As to conditions: Huh7 HCV replicon, higher = more signal, called active from +8 up or from −8 down. A general note: Cellular ATP, detected with luciferase, serves as a proxy for viable cell number.
Assay [3] is described as follows: P. aeruginosa biofilm formation inhibitors, primary screen, PAO1 strain, BacTiter-Glo luminescence, LB-PBS (AID 1144). As to conditions: 12 h, higher = more signal.
The nature of assay [4]: CREB reporter modulators without forskolin, primary screen, cell-based, PC12, CRE-LacZ reporter, unstimulated (AID 1145). As to conditions: no forskolin, luminescence, 4.5 h, higher = more signal, called active from +8 up or from −8 down.
Assay [5] in a line: CREB reporter modulators under forskolin, primary screen, cell-based, PC12, CRE-LacZ reporter, forskolin-stimulated (AID 1146).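 Further: PC12 cells with 6xCRE LacZ reporter stimulated by forskolin 10 µM; beta-galactosidase reporter signal reflecting CREB driven transcription.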 As to conditions: luminescence, 4.5 h, higher = more signal, called active from +8 up or from −8 down.
Assay [6] concerns the target Streptavidin (Streptomyces avidinii) (UniProt P22629). The assay is described as follows: streptavidin binders on small-molecule microarray, primary screen, artefact control for SMM compound annotation, biophysical, 635/667 nm fluorescence (AID 1147).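 Further: signal reflects streptavidin binding to arrayed compounds as a control protein.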 As to conditions: streptavidin binding, higher = more signal.
Assay [7] can be described thus: small-molecule binders of probe aInhba, primary screen, biochemical, small-molecule microarray, 635/667 nm fluorescence (AID 1148).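 Further: score merges 667nm spot fluorescence with signal-to-noise for antibody binding to printed compounds.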 As to conditions: higher = more signal.
Assay [8] has as its target Torsin-1A (Homo sapiens) (UniProt O14656). The assay is described as follows: torsin A binders from cell lysate, primary screen, small-molecule microarray, wild-type, 635/667 nm (AID 1149). The conditions noted are these: COS7 hTOR1A-WT lysate, 635 nm fluorescence, higher = more signal.
Assay [9] has the same target. The assay is described as follows: small-molecule binders of mutant TOR1A in lysate, primary screen, cell lysate, small-molecule microarray, COS7 lysate, 635/667 nm fluorescence (AID 1150).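 Further: score pools 667 nm emission and signal to noise measuring lysate protein binding.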 As to conditions: COS7 hTOR1A mutant lysate, 635 nm fluorescence, higher = more signal.
Assay [10] relates to Sonic hedgehog protein (Shh). As to the kind of experiment: small-molecule binders of Shh protein, primary screen, biochemical, small-molecule microarray, 635/667 nm fluorescence (AID 1151).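 Further: Shh protein binding to compounds spotted on small-molecule microarray slides; score combines spot fluorescence intensity with signal-to-noise across triplicate slides.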 The conditions noted are these: small-molecule microarray binding, 635 nm fluorescence; higher = more signal.
A short description of assay [11]: E. coli DRC41 culture turbidity changes, primary screen, E. coli filamentation inducer project, strain DRC41, OD650, 48 h (AID 1152).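 Further: E. coli MC1000 strain DRC41 lacking acrAB efflux pump and sulA.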 As to conditions: E. coli DRC41 (acrAB sulA), higher = more signal, called active from +8 up or from −8 down.
The nature of assay [12]: small-molecule binders of probe aLefty1, primary screen, biochemical, small-molecule microarray, 635/667 nm fluorescence (AID 1153).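 Further: score merges spot fluorescence with signal-to-noise ratio from the scanned slide images.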 The conditions noted are these: higher = more signal.
Assay [13] is described as follows: PSAC antagonists in infected red cells, primary screen, cell-based, P. falciparum Indochina, OD700, 1 h (AID 1154). As to conditions: P. falciparum Indochina infected RBC osmotic lysis, higher = more signal, called active from +8 up or from −8 down.
Assay [14] is described as follows: PSAC antagonists in infected red cells, primary screen, cell-based, P. falciparum Indochina, OD700, 2 h (AID 1155).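 Further: lysis reports solute entry through the parasite surface anion channel PSAC; channel blockers reduce lysis of infected cells.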 As to conditions: P. falciparum Indochina infected erythrocytes, osmotic lysis OD700; higher = more signal, called active from +8 up or from −8 down.
Assay [15] is described as follows: osmotic lysis modulators in infected erythrocytes, primary screen, PSAC antagonist project, cell-based, P. falciparum Indochina, OD700, 3 h (AID 1156). As to conditions: higher = more signal, called active from +8 up or from −8 down.
A short description of assay [16]: PSAC antagonists in infected red cells, primary screen, cell-based, P. falciparum Indochina, OD700, 18 h (AID 1157). As to conditions: P. falciparum Indochina infected erythrocytes, osmotic lysis OD700, 18 h; higher = more signal, called active from +8 up or from −8 down.
Assay [17] in a line: modulators of S6 phosphorylation in cells, primary screen, cell-based, A549, cytoblot, luminescence, serum-stimulated (AID 1158).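 Further: serum-stimulated A549 lung adenocarcinoma cells; signal is phosphorylated S6 detected by cytoblot immunostaining with HRP secondary.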 The conditions noted are these: A549 phospho-S6 cytoblot, 5 h, higher = more signal.
For assay [18], the target named is NADPH oxidase 2 (Homo sapiens) (UniProt P04839). The assay is described as follows: NOX2-dependent H2O2 signal modulators, primary screen, NOX inhibitor project, cell-based, HEK293-NOX2, PMA-stimulated, Amplex Red fluorescence (AID 1159). Further: test concentration not given here. As to conditions: 45 min, higher = more signal, called active from +8 up or from −8 down.
Sequence of NADPH oxidase 2 (Homo sapiens) (P04839 whole entry, looked up): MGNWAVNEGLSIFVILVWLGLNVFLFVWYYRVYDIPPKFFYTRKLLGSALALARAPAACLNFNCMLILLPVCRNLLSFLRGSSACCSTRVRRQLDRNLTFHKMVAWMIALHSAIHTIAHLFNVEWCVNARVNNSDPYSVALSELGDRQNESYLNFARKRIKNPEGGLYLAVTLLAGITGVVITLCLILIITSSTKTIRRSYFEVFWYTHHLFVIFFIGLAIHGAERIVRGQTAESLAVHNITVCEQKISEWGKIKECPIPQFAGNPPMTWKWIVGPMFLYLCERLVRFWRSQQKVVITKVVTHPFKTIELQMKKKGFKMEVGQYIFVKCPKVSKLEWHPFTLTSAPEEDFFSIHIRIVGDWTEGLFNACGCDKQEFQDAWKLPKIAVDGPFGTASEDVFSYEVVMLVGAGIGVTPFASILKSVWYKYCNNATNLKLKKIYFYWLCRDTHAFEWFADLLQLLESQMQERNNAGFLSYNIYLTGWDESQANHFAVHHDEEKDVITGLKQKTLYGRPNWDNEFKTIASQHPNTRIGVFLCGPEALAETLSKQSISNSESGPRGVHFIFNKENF
The target of assay [19] is NADPH oxidase 4 (Homo sapiens) (UniProt Q9NPH5). The assay is described as follows: NOX4-dependent H2O2 signal modulators, primary screen, NOX inhibitor project, cell-based, HEK293-NOX4, tetracycline-induced, Amplex Red fluorescence (AID 1160). The conditions noted are these: 45 min, higher = more signal, called active from +8 up or from −8 down.
Sequence of NADPH oxidase 4 (Homo sapiens) (Q9NPH5 whole entry, looked up): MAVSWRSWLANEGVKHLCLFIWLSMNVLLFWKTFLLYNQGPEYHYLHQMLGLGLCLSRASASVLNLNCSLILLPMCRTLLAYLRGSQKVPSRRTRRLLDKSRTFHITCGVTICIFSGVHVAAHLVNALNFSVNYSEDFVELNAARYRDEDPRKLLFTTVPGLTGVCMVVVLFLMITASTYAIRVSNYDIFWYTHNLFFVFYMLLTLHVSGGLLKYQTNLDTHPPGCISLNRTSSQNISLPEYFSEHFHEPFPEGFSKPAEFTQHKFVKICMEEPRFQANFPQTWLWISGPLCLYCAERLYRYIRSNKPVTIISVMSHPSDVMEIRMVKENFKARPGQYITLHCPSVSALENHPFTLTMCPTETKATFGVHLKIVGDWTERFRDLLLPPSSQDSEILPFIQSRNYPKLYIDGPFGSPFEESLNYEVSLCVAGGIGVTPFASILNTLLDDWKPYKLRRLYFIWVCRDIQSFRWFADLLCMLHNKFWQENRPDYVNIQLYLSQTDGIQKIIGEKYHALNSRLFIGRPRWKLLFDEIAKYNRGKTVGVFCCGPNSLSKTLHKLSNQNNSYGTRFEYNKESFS
Assay [20] deals with NADPH oxidase 5 (Homo sapiens) (UniProt Q96PH1). The assay is described as follows: NOX5-dependent H2O2 signal modulators, primary screen, NOX inhibitor project, cell-based, HEK293-NOX5, Amplex Red fluorescence (AID 1161). The conditions noted are these: HEK293-NOX5, ionomycin, 45 min, higher = more signal.
Sequence of NADPH oxidase 5 (Homo sapiens) (Q96PH1 whole entry, looked up): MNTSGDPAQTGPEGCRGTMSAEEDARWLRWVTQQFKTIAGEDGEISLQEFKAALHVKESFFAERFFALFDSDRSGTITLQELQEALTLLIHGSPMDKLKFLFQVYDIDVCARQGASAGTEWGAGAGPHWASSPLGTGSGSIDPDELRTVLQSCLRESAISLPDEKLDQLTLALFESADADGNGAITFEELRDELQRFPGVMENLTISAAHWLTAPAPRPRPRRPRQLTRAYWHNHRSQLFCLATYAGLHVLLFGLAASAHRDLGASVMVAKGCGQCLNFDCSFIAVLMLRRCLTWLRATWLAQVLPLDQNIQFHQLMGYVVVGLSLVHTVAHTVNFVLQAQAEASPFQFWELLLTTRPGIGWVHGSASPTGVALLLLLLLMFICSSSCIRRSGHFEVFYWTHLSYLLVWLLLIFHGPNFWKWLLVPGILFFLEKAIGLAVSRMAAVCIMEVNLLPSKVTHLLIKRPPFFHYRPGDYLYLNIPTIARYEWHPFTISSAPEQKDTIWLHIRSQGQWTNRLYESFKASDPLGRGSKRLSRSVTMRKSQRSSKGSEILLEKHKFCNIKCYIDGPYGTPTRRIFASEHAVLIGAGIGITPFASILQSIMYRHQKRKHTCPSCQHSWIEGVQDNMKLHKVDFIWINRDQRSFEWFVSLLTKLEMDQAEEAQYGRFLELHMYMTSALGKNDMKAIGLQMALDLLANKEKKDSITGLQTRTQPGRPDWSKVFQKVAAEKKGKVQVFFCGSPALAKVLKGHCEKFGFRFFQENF

Structures are written as SMILES. Calls of active or inactive are those of the source. Unless noted, how the calls were made is not given here.

Sequence of Torsin-1A (Homo sapiens) (O14656 whole entry, looked up): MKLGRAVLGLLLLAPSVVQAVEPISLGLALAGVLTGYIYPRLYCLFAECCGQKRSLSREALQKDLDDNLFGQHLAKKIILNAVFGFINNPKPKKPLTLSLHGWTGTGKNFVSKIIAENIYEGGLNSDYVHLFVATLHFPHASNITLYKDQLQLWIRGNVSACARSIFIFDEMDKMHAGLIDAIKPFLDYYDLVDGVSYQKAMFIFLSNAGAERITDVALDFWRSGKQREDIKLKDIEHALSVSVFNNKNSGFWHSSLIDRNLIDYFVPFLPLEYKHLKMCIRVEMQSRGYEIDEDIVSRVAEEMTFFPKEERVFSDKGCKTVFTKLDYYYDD
Sequence of Streptavidin (Streptomyces avidinii) (P22629 whole entry, looked up): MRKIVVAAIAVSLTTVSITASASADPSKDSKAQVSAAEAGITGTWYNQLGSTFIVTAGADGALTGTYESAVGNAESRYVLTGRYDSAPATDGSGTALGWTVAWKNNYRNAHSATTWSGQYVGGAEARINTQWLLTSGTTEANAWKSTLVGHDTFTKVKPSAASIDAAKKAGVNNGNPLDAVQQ

In the case of `C=C(COC)/C(=C/C[C@@H](OC(C)=O)c1ccccc1OCCO)c1cnc2ccccc2c1`, the composite z-score in [1] was 0.3; in assay [6], 0.219; in [7], -0.0087; in the assay with Torsin-1A (Homo sapiens) [8] it was 2.53; in the assay with Torsin-1A (Homo sapiens) [9], 2.34; in [10], 2.29. In [12], this compound yielded a composite z-score of 0.267. For the same compound, the z-score is -2.52 (inactive) in [2]; 0.514 (inactive) in assay [3]; 8.98 (active) in [4]; 0.879 (inactive) in [5]; -0.146 (inactive) in assay [11]; 28.1 (active) in assay [13]. For the same compound, the z-score in assay [14] was 14.2 (active); in [15], 1.56 (inactive); in assay [16], 1.71 (inactive); in assay [17] it was 0.413; in [18] it was -1.22 (inactive); in [19], -1.04 (inactive). Besides, in assay [20], the z-score is -0.792.
For `C=C(COC)C(=O)CC[C@@H](OC(=O)c1ccccc1-c1ccccc1C(=O)O)c1ccc(OCCO)cc1`, the composite z-score in assay [1] is 0.238; in assay [6], -0.986; in assay [7], 0.0018; in the assay with Torsin-1A (Homo sapiens) [8], -0.0281; with Torsin-1A (Homo sapiens) [9] it was 1.15; in assay [10], 1.86. In assay [12], this compound yielded a composite z-score of 0.712. Also, the z-score in assay [2] was -0.043 (inactive); in [3], -0.147 (inactive); in assay [4], 0.727 (inactive); in assay [5], 1.36 (inactive); in assay [11], -0.172 (inactive); in [13], 10.8 (active). Also, the z-score was 0.971 (inactive) in assay [14]; 0.489 (inactive) in assay [15]; 0.381 (inactive) in [16]; -0.528 in assay [17]; 0.849 (inactive) in assay [18]; -0.245 (inactive) in [19]. Moreover, in assay [20], the z-score was -1.32.
As for `CN1C(=O)C2C(C1=O)C1C=C(c3ccc(CO)cc3)C2C(C2CC2)N1C` (stereo not given), the composite z-score in assay [1] was -0.283; in assay [6] it was -0.095; in assay [7], -0.128; in the assay with Torsin-1A (Homo sapiens) [8], 0.508; in the assay with Torsin-1A (Homo sapiens) [9], 0.286; in [10] it was -0.605. In [12], this compound gave a composite z-score of -0.177. The z-score in assay [2] was -0.131 (inactive); in assay [3], 0.178 (inactive); in assay [4], -0.219 (inactive); in assay [5], 0.173 (inactive); in assay [11], 0.235 (inactive); in assay [13] it was 0.773 (inactive). Moreover, the z-score in assay [14] was 0.892 (inactive); in [15], 0.472 (inactive); in [16], 0.184 (inactive); in assay [17], 0.691; in assay [18], -1.19 (inactive); in assay [19], -0.394 (inactive). This compound gave a z-score in [20] of 0.163.
As for `CC(=O)OCC1C2CC[C@H]3C(OCc4ccc(F)cc4C(F)(F)F)OC[C@]4(C)[C@H]3C2=C(CN4C(=O)OC(C)(C)C)[C@H](C)C1COC(C)=O` (stereo not given in full), the composite z-score was 1.21 in [1]; 1.16 in assay [6]; 0.196 in assay [7]; -0.172 in the assay with Torsin-1A (Homo sapiens) [8]; 1.67 with Torsin-1A (Homo sapiens) [9]; -1.24 in [10]. Also, in [12], the composite z-score is 0.498. Further, the z-score in [2] is -1.87 (inactive); in assay [3], -0.212 (inactive); in assay [4], 0.0075 (inactive); in assay [5], 1.85 (inactive); in [11], -2.4 (inactive); in assay [13], 1.07 (inactive). Further, the z-score in assay [14] is 0.678 (inactive); in assay [15], 1.04 (inactive); in assay [16], 0.593 (inactive); in assay [17], -0.239; in assay [18], -0.896 (inactive); in assay [19], -2.29 (inactive). The z-score in assay [20] was -1.51.
For the compound `O=C1C2C=CC(C(O)c3c(F)cccc3Cl)N(Nc3ccc([N+](=O)[O-])cc3)C2C(=O)N1c1ccccc1` (stereo not given), the composite z-score in assay [1] stood at 0.469; in assay [6] it was 1.26; in [7] it was 0.142; with Torsin-1A (Homo sapiens) [8], 0.414; in the assay with Torsin-1A (Homo sapiens) [9], 1.03; in [10], 1.01. The compound further gave a composite z-score in assay [12] of 0.218. The z-score in assay [2] was -1.39 (inactive); in [3], -1.44 (inactive); in assay [4] it was -0.0787 (inactive); in [5] it was 0.329 (inactive); in assay [11] it was -0.262 (inactive); in [13], 30 (active). In addition, the z-score in assay [14] is 21 (active); in [15] it was 2.34 (inactive); in [16], 1.76 (inactive); in assay [17] it was -0.24; in assay [18] it was -1.5 (inactive); in assay [19], -2.29 (inactive). The compound also returned a z-score in [20] of -1.9.
